In PubChem BioAssay:
Active and inactive are the calls of the source. No rule for the calls is given here.

Biological target: Pantothenate synthetase (Mycobacterium tuberculosis (strain ATCC 25618 / H37Rv)) (UniProt P9WIL5)
Experiment: Coupled enzyme confirmation of inhibitors against recombinant Mtb PanC (AID 375);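 also: 0% = full reaction with vehicle and 100% = no enzyme background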
Details: coupled enzyme assay; at 10 µM, active compounds read high

Chain of Pantothenate synthetase (Mycobacterium tuberculosis (strain ATCC 25618 / H37Rv)) (P9WIL5 whole entry, looked up): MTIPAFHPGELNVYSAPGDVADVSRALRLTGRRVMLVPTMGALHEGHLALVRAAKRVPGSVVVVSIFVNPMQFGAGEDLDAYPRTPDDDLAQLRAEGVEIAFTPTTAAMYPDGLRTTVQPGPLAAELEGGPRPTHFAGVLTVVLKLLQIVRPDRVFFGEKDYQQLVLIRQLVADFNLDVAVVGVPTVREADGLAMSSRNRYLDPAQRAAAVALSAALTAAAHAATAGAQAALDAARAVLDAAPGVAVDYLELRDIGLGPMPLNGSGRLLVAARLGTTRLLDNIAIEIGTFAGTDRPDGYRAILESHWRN

| SMILES | inhibition |
| --- | --- |
| Cc1cccc(CN2CCC(CNC(=O)C3CCCN(S(=O)(=O)c4cnc[nH]4)C3)CC2)c1 (stereo not given) | 0% (inactive) |
| CN1CCN(C(=O)c2ccc3c(=O)n(CCc4ccccc4)c(=S)[nH]c3c2)CC1 | 0% (inactive) |
| N#Cc1c(SCC(=O)N2CCOCC2)nsc1SCC(=O)N1CCOCC1 | 0% (inactive) |
| Clc1ccc(CSc2nnc(Cn3cnc4ccccc43)o2)cc1 | 0% (inactive) |
| Cc1cc(-c2ccccc2)nnc1NCCN1CCOCC1 | 0% (inactive) |
| CN(C)C(=O)Cn1c(SCC(=O)NC2CCCCC2)nc2ccccc21 | 0% (inactive) |
| Cc1noc(C)c1S(=O)(=O)N1CCN(Cc2ccc3c(c2)OCO3)CC1 | 0% (inactive) |
| Cc1cc(NC(=O)c2ccc(Cl)cc2)no1 | 0% (inactive) |
| CC(C(N)=O)N1C(=O)C2C3C=CC(C3)C2C1=O (stereo not given) | 2% (inactive) |
| CC(=O)OCC(=O)[C@H]1CC[C@H]2[C@@H]3CCC4=CC(=O)CC[C@]4(C)[C@H]3CC[C@]12C | 1% (inactive) |
| C=CCn1c(SCC(=O)NCCCC)nc2scc(-c3ccco3)c2c1=O | 0% (inactive) |
| CCN(CC)CCn1c2ccccc2c2nc(C)sc21 | 1% (inactive) |
| COc1cc(CN(C)CC(=O)c2[nH]c(C)c(C(C)=O)c2C)ccc1OC(F)F | 0% (inactive) |
| CO/C([O-])=N/c1c[n+](-c2ccc(C)cc2)no1 | 0% (inactive) |
| C=COC(=O)CSc1snc(SCC(=O)OC)c1C#N | 0% (inactive) |
| C=C(C)COc1ccc(-c2nc(N)ncc2-c2ccc(OC)cc2)c(O)c1 | 2% (inactive) |
| COCCNC(=O)CCc1nc(-c2ccccc2)no1 | 0% (inactive) |
| CCOc1cc(C(=O)N(C)c2ccccc2)cc(OCC)c1OCC | 1% (inactive) |
| O=C(O)/C=C/c1ccc(O)c(O)c1 | 1% (inactive) |
| O=C(CSc1nnc(NC(=O)C2CCC2)s1)NC1CC1 | 0% (inactive) |

| SMILES | inhibition |
| --- | --- |
| COc1ccccc1N1CCN(CC(O)COc2cccc3ccccc23)CC1 (stereo not given) | 3% (inactive) |
| COC(=O)c1[nH]c2cc(OC)ccc2c1NC(=O)CN1CCOCC1 | 0% (inactive) |
| CN(C)CCCN1c2ccccc2CCc2ccccc21 | 2% (inactive) |
| COC(=O)c1ccc2ncccc2c1 | 0% (inactive) |
| CC(NC(=O)Cc1cccs1)c1ccc2c(c1)OCO2 (stereo not given) | 0% (inactive) |
| COc1ccccc1N1CCN(CCCNC(=O)Nc2ccccc2)CC1 | 10% (inactive) |
| CC1CCN(S(=O)(=O)c2cccc(C(=O)Nc3ccccn3)c2)CC1 | 0% (inactive) |
| CCn1cc(C(=O)N2CCOCC2)c(=O)c2cc(S(=O)(=O)N(C)C3CCCCC3)ccc21 | 0% (inactive) |
| CC(=O)Nc1cccc(Oc2nc(C)cc(C)c2C#N)c1 | 1% (inactive) |
| Cc1ccc(S(=O)(=O)N(C)Cc2cc3ccccc3[nH]c2=O)cc1 | 0% (inactive) |
| Cn1cnc2c(N3CCCCC3)nccc21 | 0% (inactive) |
| COC(=O)c1ccc(NC(=O)C2C3CCC(C3)C2C(=O)O)cc1 (stereo not given) | 0% (inactive) |
| Cc1cc(C)c2[nH]c(=O)c(C(c3nnnn3Cc3ccc4c(c3)OCO4)N3CCC(C)CC3)cc2c1 (stereo not given) | 0% (inactive) |
| CSc1nnc(-c2ccccc2)n1C | 7% (inactive) |
| O=C(OCc1nnc(-c2ccccc2)o1)c1ccc2ccccc2n1 | 1% (inactive) |
| CN(C(=O)c1ccccn1)c1nnc(-c2ccncc2)s1 | 0% (inactive) |
| c1ccc2c(c1)nc(NCCN1CCOCC1)c1nncn12 | 2% (inactive) |
| CCOC(=O)c1c(C)oc2ccc(OCC(=O)N(CC)CC)cc12 | 4% (inactive) |
| CCOC(=O)CSc1nc2c(c(-c3ccc(C)o3)c1C#N)CCCC2 | 0% (inactive) |
| O=C(CSc1nc(-c2ccccc2)cs1)NC(=O)NCc1ccco1 | 0% (inactive) |
